D1 PAM = Potentiators of Human D1 Dopamine Receptor: qHTS; HEK293 TREx D1 cells, calcium flux, dopamine EC20 potentiation; potentiation, % at 10 µM; 360,000 compounds, 0.036% hits; AID 504651, 2011; in the data active = potentiation above about 30%
D1 antag = Antagonist of Human D 1 Dopamine Receptor: qHTS; D(1A) dopamine receptor (Homo sapiens), P21728; HEK293 TREx D1 cells, calcium flux, dopamine EC80; hits give low values; activity change, negative = inhibition, % at 10 µM; 360,000 compounds, 3.2% hits; AID 504652, 2011; in the data active = activity change below about -30%
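Cells carrying a force-coupled, tetracycline-inducible human D1 receptor report calcium flux. Each well gets a 10 s baseline, compound with 180 s monitoring, then an EC80 dopamine stimulus with a second 180 s kinetic read.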
D1 ag = Allosteric Agonists of the Human D1 Dopamine Receptor: qHTS | D(1A) dopamine receptor (Homo sapiens), P21728 | HEK293 T-REx D1 cells, calcium flux, agonist mode | activation, % at 2 µM | 360,000 compounds, 1% hits; in the data active = activation above about 30%
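Agonism was scored from calcium flux recorded over 180 s (1 read/s) after pintool compound addition, following a 10-cycle baseline. Cells were inducible force-coupled HEK293 TREx D1, plated overnight at 30 C and loaded with no-wash calcium dye.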
DRD3 agonist = qHTS of D3 Dopamine Receptor Agonist: qHTS; 410,000 compounds, 0.58% hits; D3R DiscoveRx beta-arrestin cells, luminescence, 90 min; D(3) dopamine receptor (Homo sapiens), P35462; max activation, %; AID 652048, 2013; in the data active = max activation above about 30%
Target sequence (P35462 whole entry, looked up): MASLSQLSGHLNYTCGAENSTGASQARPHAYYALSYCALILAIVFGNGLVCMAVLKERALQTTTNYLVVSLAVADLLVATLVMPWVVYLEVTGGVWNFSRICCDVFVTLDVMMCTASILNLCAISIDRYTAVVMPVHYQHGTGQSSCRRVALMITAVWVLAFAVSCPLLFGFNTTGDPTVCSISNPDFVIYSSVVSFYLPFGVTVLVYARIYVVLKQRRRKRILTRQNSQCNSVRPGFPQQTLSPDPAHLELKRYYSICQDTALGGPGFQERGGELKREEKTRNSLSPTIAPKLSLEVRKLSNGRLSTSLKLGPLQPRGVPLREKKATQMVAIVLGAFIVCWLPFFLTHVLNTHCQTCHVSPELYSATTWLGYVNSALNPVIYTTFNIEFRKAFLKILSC
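Agonist mode: compounds and dopamine controls were applied to plated cells for 90 min at 37 degrees C after an overnight attachment at 1500 cells/well. Luminescent read-out followed 30 - 60 minutes at room temperature with DiscoveRx detection reagent.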
Chronic BCR inh = qHTS Assay to Find Inhibitors of Chronic Active B-Cell Receptor Signaling | ABC-DLBCL IkBa-CBG/CBR reporter, luminescence ratio, 4 h | Potency, µM (highest dose often 46.1 µM), most hits filed as inhibitors | 340,000 compounds, 0.05% hits | AID 493014, 2011; active = well fitted inhibition curve with a large enough effect in the signal ratio, with a control signal flat, not every such curve was filed as active; inconclusive = small, poorly fitted or top-dose-only effect, or effect the other way, or a change in a side signal; the % refers to the signal ratio
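Doxycycline induced both beetle luciferases in TMD8 lymphoma cells; IKK-driven degradation limits the IkappaBalpha-fused green signal, while red luminescence normalises for cell number and nonspecific effects. Compounds tested up to 46 uM, 4 hrs.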
D3 antag = qHTS of D3 Dopamine Receptor Antagonist: qHTS; D3R cells, DiscoveRx beta-arrestin luminescence, antagonist mode; hits give low values; AID 652054, 2013; max response, negative = inhibition, %; D(3) dopamine receptor (Homo sapiens), P35462; 360,000 compounds, 2.5% hits; in the data active = max response below about -50%; inconclusive = no clear call, values can overlap the other calls
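Cells plated overnight at 1500 cells/well, then exposed to library compounds with dopamine controls for 90 minutes at 37 degrees C. DiscoveRx reagent added for 30–60 minutes at room temperature; luminescence read, quantitative HTS format.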
Of the large screens only hits and unclear results are named; the others gave an inactive call; ! = a repeat was not active. In the library only some 6% were active in any assay of this set; here they are far more common.

CCCC1(c2ccccc2)NC(=O)N(CC(=O)Nc2cc(OC)cc(OC)c2)C1=O (centres undefined)	D1 ag 35 (no result: D1 PAM)
Cc1oncc1C(=O)Nc1ccc(C(F)(F)F)cc1	D1 antag -67, Chronic BCR inh inconclusive
CCn1nc(C)cc1C(=O)Sc1ccc(Cl)cc1Cl	Chronic BCR inh inconclusive
Cc1ccc(C)c(N2CCN(C(=O)COc3cc(=O)n(C)c4ccccc34)CC2)c1	Chronic BCR inh inconclusive
O=C(Nc1ccc(N2CCN(C(=O)c3ccccc3)CC2)c(Cl)c1)c1ccco1	D1 antag -33, Chronic BCR inh inconclusive
CC(=O)c1ccc(S(=O)(=O)NC2CC(=O)N(c3ccc(Cl)cc3)C2)cc1 (centres undefined)	D1 antag -34
Cc1ccc(C)c(NC(=O)CCN2CCN(c3ccccc3F)CC2)c1	D1 antag -38, D3 antag -64
CC1(C)C2CCC(CN=C(N)CSS(=O)(=O)O)C1C2 (centres undefined)	D3 antag -99 (no result: D1 PAM, D1 antag, D1 ag, Chronic BCR inh)
COc1ccc(NC(=S)N(Cc2ccc(C)cc2)Cc2ccccn2)cc1	D1 antag -30.6, Chronic BCR inh inconclusive
COC(=O)Nc1ccccc1C(=O)N1CCC(O)(c2ccc(Cl)cc2)CC1	none
O=[N+]([O-])c1ccc(N/N=C/c2cccc(O)c2O)cc1	Chronic BCR inh inconclusive, D3 antag -50.3
Cc1cc(C)cc(NC(=O)C2CCCN(c3nnc(-n4c(C)ccc4C)s3)C2)c1 (centres undefined)	none (no result: Chronic BCR inh, D3 antag)
CCN(CC)C(=O)c1ccc(-c2nnc(Nc3ccc(C(=O)N(C)C)cc3)c3ccccc23)cc1	D1 antag -92
CC(=O)c1cc(C(=O)Nc2cccc(C)c2)c2ccccn12	none (no result: Chronic BCR inh, D3 antag)
Cc1cccc(N2CCN(c3nc4ccccc4c4nnc(C)n34)CC2)c1C	none (no result: Chronic BCR inh, D3 antag)
Oc1ccc2ccccc2c1C=Nc1ccccc1Br	none
C[C@@H]1CN([C@H](C)CO)C(=O)c2cc(C#C[C@@H](C)O)cnc2O[C@H]1CN(C)C(=O)c1ccc(F)cc1	none (no result: D1 PAM, D1 antag, D1 ag, Chronic BCR inh)
O=C(CNCc1ccc(Cl)cc1)Nc1ccc(C(=O)N2CCCCCC2)cc1	Chronic BCR inh inconclusive, D3 antag -64.6
CC(C)(C)c1ccc(C(=O)Nc2ccc(CN3CCS(=O)(=O)CC3)cc2)cc1	none
C[C@@H]1CN([C@@H](C)CO)C(=O)c2cc(NC(=O)C3CCCCC3)ccc2O[C@@H](C)CCCCO[C@H]1CN(C)S(=O)(=O)c1ccc(Cl)cc1	none (no result: D1 PAM, D1 antag, D1 ag, Chronic BCR inh)
CC(C)(CO)NCC(O)COc1ccc2c(c1)CCC2 (centres undefined)	none
CN(C)CCCN(C(=O)c1ccc(C(=O)c2ccccc2)cc1)c1nc2ccc(F)cc2s1	D1 antag -33, D1 ag 70, D3 antag inconclusive
CSCC[C@H](NC(=O)[C@H](Cc1ccccc1)n1c(=O)[nH]c2ccccc2c1=O)C(=O)N1CCC(C(=O)O)CC1	DRD3 agonist 32, Chronic BCR inh inconclusive
Cc1ccc(/C=C2\CCC3=C2OC(N)=C(C#N)C3c2ccc(C)cc2)cc1 (centres undefined)	D1 antag -57, D1 ag 135
COc1cccc(N2CCN(Cc3nnc(-c4ccc5c(c4)OCO5)o3)CC2)c1	none (no result: Chronic BCR inh, D3 antag)
Fc1ccc(CCN2CCN=C2Nc2ccccc2)cc1	D1 ag 35, Chronic BCR inh inconclusive, D3 antag inconclusive
CN(C)CCCN(Cc1ccccc1)C(=S)Nc1ccc(F)c(Cl)c1	D1 antag -34, D1 ag 35
COc1ccc2c(c1)sc1ncc(C(=O)NCc3ccc(OC(C)C)cc3)c(=O)n12	none (no result: Chronic BCR inh, D3 antag)
Cc1cccc(-c2nn(-c3ccccc3)cc2C(=O)N(C)CC(=O)Nc2ccc(N3CCOCC3)cc2)c1	D1 antag -71, Chronic BCR inh inconclusive
Cc1nc2c(cnn2-c2ccccc2)c(=O)[nH]1	D1 antag -38
CCOc1ccc(CN2CCC(n3nccc3NC(=O)CCCc3ccccc3)CC2)cc1	D3 antag -55
COc1cccc(C(=O)c2c[nH]c(C(=O)NCc3cccnc3)c2)c1	Chronic BCR inh inconclusive
CN1CCc2c(c3ccccc3n2C)C1	Chronic BCR inh inconclusive, D3 antag -73
COc1cccc2c1O/C(=N\O)C(C(=O)Nc1ccc(C)cc1)C2 (centres undefined)	Chronic BCR inh inconclusive
CCn1c(N2CCN(C(c3ccccc3)c3ccccc3)CC2)nc2c1c(=O)[nH]c(=O)n2C	none (no result: D1 PAM, D1 antag, D1 ag, Chronic BCR inh)
Cc1nn(CCC(=O)NNC(=S)Nc2ccc(F)cc2)c(C)c1[N+](=O)[O-]	D3 antag -77.4
Fc1ccc(COc2ccc3ccccc3c2CNc2nn[nH]n2)cc1	Chronic BCR inh inconclusive
CC(C)Oc1cccc(C(=O)NC(=S)Nc2cccnc2)c1	Chronic BCR inh inconclusive
CCOC(=O)C(Cc1c[nH]c2ccccc12)NC(=O)COc1ccc(Cl)c(C)c1 (centres undefined)	none (no result: Chronic BCR inh, D3 antag)
NC(=O)c1ccc(-n2nnnc2Oc2ccccc2)cc1	D1 antag -49, Chronic BCR inh inconclusive
CCC(C)NC(=O)c1cnn(-c2cccc(F)c2)c1-n1cccc1 (centres undefined)	none (no result: Chronic BCR inh, D3 antag)
CCOc1ccc(NC(=O)c2ccc(NC(=O)c3ccc(CN4CCOCC4)cc3)cc2)cc1	D1 antag -34, Chronic BCR inh inconclusive
c1ccc(C[C@H]2CNCCN2CCc2cccc3ccccc23)cc1	none
O=C(COc1ccc(F)cc1)Nc1nnc(SCc2cc(=O)n3ccccc3n2)s1	none (no result: Chronic BCR inh, D3 antag)
CC(C)Cc1nnc(NC(=O)Cc2cccs2)s1	D1 antag -50
Nc1nonc1/C(=N/O)N1CCN(CCO)CC1	D3 antag -64
O=C(CC(c1ccccc1)c1ccccc1)Nc1nn[nH]n1	D1 antag -31.3
CCOc1ccc(-n2c(Cc3ccccc3)nnc2SCc2nc(-c3ccccc3C)no2)cc1	D1 ag 32 (no result: Chronic BCR inh, D3 antag)
Clc1ccc(OCCSCc2nc3ccccc3[nH]2)cc1	D1 antag -49
Cc1nc2ccccc2n1CC(O)COc1ccc(Br)cc1 (centres undefined)	none
O=C(O)COc1ccc(/C=N/Nc2nc(Nc3ccccc3)nc(N3CCCCC3)n2)cc1	D3 antag -50.4
COc1ccc(CNC(=O)c2sc3nc4n(c(=O)c3c2C)CCC4)cc1	none (no result: Chronic BCR inh, D3 antag)
CC(C)C(=O)Nc1ccc(COc2ccccc2CN(Cc2ccccc2)C(=O)OC(C)(C)C)cc1	none (no result: D1 PAM, D1 antag, D1 ag, Chronic BCR inh)
O=C1N/C(=N/N=C/c2ccccc2O)SC1Cc1ccc(F)cc1 (centres undefined)	Chronic BCR inh inconclusive, D3 antag -56
O=[N+]([O-])c1cc(/C=N/Nc2nc3ccccc3[nH]2)c(O)cc1O	Chronic BCR inh inconclusive, D3 antag -65.4

From PubChem
